{
  "source": "PubChem BioAssay (Tox21)",
  "note": "Results filed as inconclusive are left out. Entries that show only a call come without a potency. Values without a mark were called inactive. Calls of active or inactive are those of the source. Calls follow the shape of the dose curve; as a rule, active = well fitted cell-killing curve with a large enough effect in the repeat runs; inconclusive = weak or mixed curves, or effect the other way; inactive = flat fitted curve, though single readings scatter.",
  "data": [
    {"experiment": "Caspase-3/7 induction in HepG2 cells by small molecules, qHTS cell viability counter screen (AID 1346981); also: nearly all actives have a fitted effect of over 30% in size", "conditions": "CellTiter-Fluor fluorescence, 17 h; series mostly up to 92.4 µM", "method_in_brief": "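Counter screen for cytotoxicity: HepG2 exposed 16 hr to compounds, then CellTiter-Fluor viability signal (fluorescence, 1 hr reagent incubation).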", "values": [
      {"smiles": "COC(=O)c1ccccc1C", "Potency": "inactive"},
      {"smiles": "Cc1ccc(C(C)C)cc2c(C)ccc1-2", "Potency": "inactive"},
      {"smiles": "CCc1ccc(Br)cc1", "Potency": "inactive"},
      {"smiles": "CC(C)NC[C@@H](O)COc1ccc(CC(N)=O)cc1", "Potency": "inactive"},
      {"smiles": "COC(C)=O", "Potency": "inactive"},
      {"smiles": "CC(C)CCOC(=O)/C=C/c1ccccc1", "Potency": "inactive"},
      {"smiles": "Cc1cccc(C)c1NC(=O)c1ccc(N)cc1", "Potency": "inactive"},
      {"smiles": "C=CCn1c(=O)n(CC=C)c(=O)n(CC=C)c1=O", "Potency": "inactive"},
      {"smiles": "O[C@@H]([C@H](O)[C@H](O)CBr)[C@H](O)CBr", "Potency": "inactive"},
      {"smiles": "CC(C)Cn1cnc2c(N)nc3ccccc3c21", "activity change, negative = cytotoxicity": "-2.64% [at 19 µM]"},
      {"smiles": "CC(C)CCCCCOC(=O)CCS", "Potency": "inactive"},
      {"smiles": "CCCC[P+](C)(CCCC)CCCC", "Potency": "inactive"},
      {"smiles": "Sc1nc2ccccc2s1", "Potency": "inactive"},
      {"smiles": "O=C(/C=C/c1ccc(O)c(O)c1)O[C@@H](C(=O)O)[C@@H](OC(=O)/C=C/c1ccc(O)c(O)c1)C(=O)O", "Potency": "inactive"},
      {"smiles": "Cc1c(C)c2c(c(C)c1O)CC[C@@](C)(CCC[C@H](C)CCC[C@H](C)CCCC(C)C)O2", "Potency": "inactive"},
      {"smiles": "OC[C@@H](O)[C@@H](O)CO", "Potency": "inactive"},
      {"smiles": "CCCCCc1ccc(Cl)cc1", "Potency": "inactive"},
      {"smiles": "C=Cc1cccc(C)c1", "Potency": "inactive"},
      {"smiles": "Nc1nc(N)nc(-c2cc(Cl)ccc2Cl)n1", "Potency": "inactive"},
      {"smiles": "CCCCCC(C)OC(=O)COc1ccc(Cl)c2cccnc12", "note": "(centres undefined)", "Potency": "inactive"},
      {"smiles": "O=C1OC2(c3ccc(O)cc3Oc3cc(O)ccc32)c2ccc(N=C=S)cc21", "Potency": "inactive"},
      {"smiles": "CC(C)(C)NSc1nc2ccccc2s1", "Potency": "inactive"},
      {"smiles": "CCCCC(CC)COC(=O)CCCCC(=O)OCc1ccccc1", "note": "(centres undefined)", "Potency": "inactive"},
      {"smiles": "Cc1c(C)c2c(c(C)c1OC(=O)c1cccnc1)CC[C@@](C)(CCC[C@H](C)CCC[C@H](C)CCCC(C)C)O2", "Potency": "inactive"}
    ]}
  ]
}
